These results are taken from PubChem BioAssay.

Assay [1] can be described thus: inhibitors of TNFa-induced NFkB p65 translocation, primary screen, imaging, HUVEC, MLSMR starter and 10KST1 sets (AID 438;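 active = inhibition above 20% together with a positive visual image hit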;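 also: compound added about 3h40 before a 20 min TNFalpha stimulation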;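 as to inhibition: signal is the nuclear over cytoplasmic p65 intensity ratio per well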). As to conditions: HUVEC TNFa-induced p65 nuclear translocation; cell count: measured here: nuclei count (cytotoxicity indicator), at 2.08 µM; inhibition: at 2 µM, stronger effect = higher value, 0% TNFa-plus-vehicle, 100% no-TNFa wells.
The nature of assay [2]: reduction of polyQ htt aggregates in cells – imaging, exon1htt(103Q)mCFP cells, high-content imaging, primary screen (AID 483;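 active = visual image review flags a hit and inhibition of aggregation exceeds 20%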;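 also: compound exposure lasted 3 days before fixation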;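 as to nuclei count: percent of the per-plate median nuclei count of sample wells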). As to conditions: exon1htt(103Q)mCFP cell line, aggregate imaging, at 2 µM; inhibition of aggregation: stronger effect = higher value; nuclei count: measured here: cell count, toxicity.
Assay [3] is described as follows: endothelial E-selectin expression blockers – imaging, HUVEC, immunofluorescence, MLSMR starter and 10KST1 sets, primary screen (AID 487;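 active = visually confirmed hit in the image check and inhibition above 20%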;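 as to inhibition: signal is fraction of cell area covered by stained E-selectin grains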;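 as to nuclei count: 100% = median nuclei count of all wells on the same plate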). As to conditions: HUVEC TNFalpha-induced E-selectin immunofluorescence imaging, at 2 µM; inhibition: stronger effect = higher value; nuclei count: measured here: cell number, toxicity.
The target in assay [4] is Voltage-gated potassium channel subunit beta-2 (Rattus norvegicus) (UniProt P62483). Description: inhibitors of rat Kvbeta2 reductase activity – biochemical, NADPH fluorescence, primary screen (AID 622;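 active = fluorescence slope higher than the sample average by over 3 SD, cut at about -0.22 in these data, passing the limit was not always enough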;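 also: slope of raw intensity against log time taken from 70 to 1610 s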). As to conditions: recombinant KvBeta, 4-cyanobenzaldehyde reduction, at 10 µM, stronger effect = higher value.
For assay [5] the target is unchanged. Description: enhancers of rat Kvbeta2 NADPH turnover – biochemical, NADPH fluorescence, primary screen (AID 623;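 active = NADPH fluorescence slope more negative than the mean of all samples by about 3 SD, 99.7% confidence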;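 also: fluorescence intensity change per second fitted from 20 to 320 s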). As to conditions: Recombinant KvBeta, NADPH fluorescence decrease slope, 10 min; at 10 µM; stronger effect = lower value.
The target of assay [6] is Alpha-2C adrenergic receptor (Homo sapiens) (UniProt P18825). Nature of the assay: compounds altering alpha2C-coupled GIRK flux – cell-based, HEK293 alpha2C/GIRK1/2, thallium flux, primary screen (AID 624;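 active = fluorescence slope after compound addition differing from the mean of all screened samples at 99.7% confidence, in either direction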;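 also: slope of fluorescence ratio to pre-addition baseline per second over 15 to 24 s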). As to conditions: thallium flux BTC fluorescence, at 10 µM, actives lie on both sides.
Assay [7] is described as follows: blockers of RIG-like receptor reporter activation – cell-based, Sendai virus stimulus, luciferase, 10K MLSCN set, TLR/RLR signaling modifier project, primary screen (AID 602276;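 active = inhibition at or above 50% at 10 µM; inactive = inhibition below 50%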;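 also: firefly luciferase from ISG56 promoter only with Renilla not read in this screen; 0% = Sendai virus plus DMSO and 100% = medium plus DMSO without virus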). As to conditions: HEK293 RL24 IRF3 luciferase reporter, at 10 µM, stronger effect = higher value. (In a reporter assay the amount or activity of a reporter protein is the signal.)
Assay [8] in a line: TLR3 IRF3 reporter activation blockers – cell-based, poly I:C stimulus, luciferase, 10K MLSCN set, primary screen (AID 602277). As to conditions: HEK293-TLR3 RL24 IRF3 luciferase reporter, at 10 µM, stronger effect = higher value.

Activity calls are given as the source filed them.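 The calls were made as follows, unless noted: active = inhibition of the reporter signal at or above 50%; inactive = inhibition below 50%.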 Where a SMILES comes first, the peptide text is derived from it. The star is where a group is joined. Boc = CC(C)(C)OC(=O)*

Alpha-2C adrenergic receptor (Homo sapiens), sequence (P18825 whole entry, looked up): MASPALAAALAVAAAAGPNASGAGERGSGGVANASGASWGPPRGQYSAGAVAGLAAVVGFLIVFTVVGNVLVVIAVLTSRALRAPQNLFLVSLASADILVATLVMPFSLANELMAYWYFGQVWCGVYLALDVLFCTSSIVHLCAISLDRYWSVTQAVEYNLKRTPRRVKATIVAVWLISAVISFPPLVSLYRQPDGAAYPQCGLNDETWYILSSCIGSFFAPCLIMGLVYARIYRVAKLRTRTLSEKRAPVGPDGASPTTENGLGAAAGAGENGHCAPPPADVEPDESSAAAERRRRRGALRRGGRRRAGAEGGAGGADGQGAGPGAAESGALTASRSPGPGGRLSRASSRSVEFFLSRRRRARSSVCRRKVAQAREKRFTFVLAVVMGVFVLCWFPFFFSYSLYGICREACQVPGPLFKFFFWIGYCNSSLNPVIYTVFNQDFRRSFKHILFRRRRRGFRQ
Voltage-gated potassium channel subunit beta-2 (Rattus norvegicus), sequence (P62483 whole entry, looked up): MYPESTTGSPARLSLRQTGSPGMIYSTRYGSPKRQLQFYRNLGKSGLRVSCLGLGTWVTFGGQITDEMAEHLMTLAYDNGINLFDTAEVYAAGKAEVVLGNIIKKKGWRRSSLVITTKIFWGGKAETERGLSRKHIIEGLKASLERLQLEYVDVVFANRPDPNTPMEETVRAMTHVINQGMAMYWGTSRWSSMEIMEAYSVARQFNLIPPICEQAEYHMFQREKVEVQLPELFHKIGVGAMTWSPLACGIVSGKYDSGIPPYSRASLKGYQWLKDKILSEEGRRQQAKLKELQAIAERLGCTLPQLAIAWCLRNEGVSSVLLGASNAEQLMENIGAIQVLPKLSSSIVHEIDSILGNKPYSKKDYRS

A word on the inhibition: it is the change of the read-out against control, counted positive when it falls. Regarding `Cc1cc(=O)n(-c2ccc3ccccc3n2)[nH]1`, the cell count in assay [1] was determined as 383. Besides, the inhibition in assay [1] is -0.7% (inactive); in assay [3], -37.6% (inactive); in assay [7], 17.4% (inactive); in assay [8], 9.22% (inactive). Further, the inhibition of aggregation in assay [2] was -7.3% (inactive). The nuclei count was found to be 89.7% in assay [2] and 107% in assay [3]. In addition, the fluorescence slope in assay [4] was -0.436 (inactive). In assay [5], the NADPH fluorescence slope is -5.1e-05 (inactive). The slope in assay [6] was 0.00622 (inactive).

As for `CC(NC(=O)OC(C)(C)C)C(=O)N1CCCC1C(=O)NC(Cc1ccccc1)C(N)=O` (stereo not drawn) (Boc-Ala-Pro-Phe-NH2; configuration not given here), the cell count in assay [1] came to 220. Also, the inhibition in assay [1] was 9.7% (inactive); in assay [3] it was -30.7% (inactive); in assay [7], 19.8% (inactive); in assay [8], 22.4% (inactive). Besides, the inhibition of aggregation in assay [2] is -15.1% (inactive). Besides, the figures for the nuclei count in assay [2] and in assay [3] were 85.5% and 93.1%, respectively. For the same molecule, the fluorescence slope in assay [4] is -0.498 (inactive). Besides, the NADPH fluorescence slope in assay [5] was -3.8e-06 (inactive). Also, the slope in assay [6] is 0.00536 (inactive).

Take `O=C(NCCCCNC(=O)c1cccnc1)c1cccnc1`: the cell count in assay [1] came to 514. The inhibition is 10.1% (inactive) in assay [1], -31.4% (inactive) in assay [3], 13.9% (inactive) in assay [7] and 26.9% (inactive) in assay [8]. Besides, in assay [2], the inhibition of aggregation is 8.2% (inactive). For the same molecule, the nuclei count in assay [2] stood at 99.6%; in assay [3], 116%. Besides, the fluorescence slope in assay [4] is -0.64 (inactive). Further, the NADPH fluorescence slope in assay [5] is 3.6e-05 (inactive). For the same molecule, in assay [6], the slope is 0.00666 (inactive).

For the molecule `O=C(Nc1ccccc1-c1ccccc1)NC1CCN(CC(=O)N2CCOCC2)CC1`, the cell count in assay [1] worked out at 537. In addition, the inhibition in assay [1] was -39.8% (inactive); in assay [3] it was -63.8% (inactive); in assay [7] it was 9.32% (inactive); in assay [8], 27.5% (inactive). Besides, the inhibition of aggregation in assay [2] is -5% (inactive). For the same molecule, the values for the nuclei count in assay [2] and in assay [3] were 113% and 109%, respectively. Also, the fluorescence slope in assay [4] is -0.433 (inactive). In assay [5], the NADPH fluorescence slope is -7.3e-05 (inactive). Besides, in assay [6], the slope is 0.00795 (inactive).

Take `c1ccc(-c2cnc(CSc3ncnc4sccc34)o2)cc1`: the cell count in assay [1] worked out at 308. The inhibition in assay [1] was 2.9% (inactive); in assay [3], -7.2% (inactive); in assay [7], -9.6% (inactive); in assay [8], -51.1% (inactive). In addition, the inhibition of aggregation in assay [2] was 27.8% (inactive). Also, the nuclei count was found to be 86.4% in assay [2] and 109% in assay [3]. Also, the fluorescence slope in assay [4] is -0.272 (inactive). Besides, the NADPH fluorescence slope in assay [5] is -1.7e-05 (inactive). Also, in assay [6], the slope was 0.00879 (inactive).

Take `CCOc1ccccc1N(CC(=O)N1CCOCC1)S(=O)(=O)c1ccccc1`: the cell count in assay [1] was 338. The inhibition is 0.7% (inactive) in assay [1], 44.4% (inactive) in assay [3], -13.5% (inactive) in assay [7] and -26.2% (inactive) in assay [8]. In addition, the inhibition of aggregation in assay [2] was 0.9% (inactive). For the same molecule, the nuclei count in assay [2] was found to be 100%; in assay [3], 98.7%. The fluorescence slope in assay [4] was -0.428 (inactive). The NADPH fluorescence slope in assay [5] is -3e-06 (inactive). Moreover, the slope in assay [6] is 0.00315 (inactive).

Turning to `CCCCP(=O)(CCCC)Cc1ccccc1O`, the cell count in assay [1] was determined as 363. Besides, the inhibition was -1.6% (inactive) in assay [1], -39.4% (inactive) in assay [3], -4.65% (inactive) in assay [7] and 9.82% (inactive) in assay [8]. Moreover, in assay [2], the inhibition of aggregation was 0.1% (inactive). Further, the nuclei count came out at 91.9% in assay [2] and 97.4% in assay [3]. Also, in assay [4], the fluorescence slope is -0.474 (inactive). In assay [5], the NADPH fluorescence slope was -0.000131 (inactive). The slope in assay [6] is 0.00605 (inactive).

As to `COc1ccccc1NC(=O)CSC1CC(=O)N(c2ccc3c(c2)OCO3)C1=O` (centres undefined), the cell count in assay [1] came to 685. Also, the inhibition was -3.4% (inactive) in assay [1], -109% (inactive) in assay [3], 17.9% (inactive) in assay [7] and 21.8% (inactive) in assay [8]. In assay [2], the inhibition of aggregation was -2.5% (inactive). The values for the nuclei count in assay [2] and in assay [3] were 95.7% and 122%, respectively. For the same molecule, in assay [4], the fluorescence slope was -0.622 (inactive). Also, the NADPH fluorescence slope in assay [5] was 2.7e-05 (inactive). In assay [6], the slope is 0.00433 (inactive).

Take `CCn1cc(C2Nc3ccccc3C(=O)N2O)c(C)n1` (centres undefined): the cell count in assay [1] worked out at 428. The inhibition in assay [1] is 8.8% (inactive); in assay [3], -66.4% (inactive); in assay [7], -41.1% (inactive); in assay [8] it was -70.4% (inactive). Moreover, the inhibition of aggregation in assay [2] is -27.6% (inactive). Moreover, the nuclei count in assay [2] was determined as 112%; in assay [3] it was 104%. For the same molecule, in assay [4], the fluorescence slope is -0.301 (inactive). Also, the NADPH fluorescence slope in assay [5] was -4.1e-05 (inactive). The slope in assay [6] was 0.0057 (inactive).

In the case of `COc1ccc(CN(CC(=O)NCC2CCCO2)C(=O)CNS(=O)(=O)c2ccc(C)cc2)cc1` (centres undefined), the cell count in assay [1] came to 589. Besides, the inhibition in assay [1] is -20.2% (inactive); in assay [3], -52.4% (inactive); in assay [7], 9.43% (inactive); in assay [8], 3.49% (inactive). In assay [2], the inhibition of aggregation was -5.2% (inactive). Also, the figures for the nuclei count in assay [2] and in assay [3] were 119% and 92.4%, respectively. Besides, the fluorescence slope in assay [4] is 0.012 (inactive). Moreover, in assay [5], the NADPH fluorescence slope is -3.8e-05 (inactive). Further, the slope in assay [6] is 0.00362 (inactive).

In the case of `Cn1c(SCC(N)=O)nnc1C1CCN(C(=O)NCc2ccccc2)CC1`, the cell count in assay [1] is 325. In addition, the inhibition in assay [1] is 6.8% (inactive); in assay [3], -74.7% (inactive); in assay [7], 5.51% (inactive); in assay [8], 21.8% (inactive). Besides, the inhibition of aggregation in assay [2] was -6.1% (inactive). Moreover, the results for the nuclei count in assay [2] and in assay [3] were 99.8% and 108%, respectively. Moreover, in assay [4], the fluorescence slope was -0.385 (inactive). In addition, the NADPH fluorescence slope in assay [5] is -5.9e-05 (inactive). Besides, the slope in assay [6] is 0.00348 (inactive).

Take `COc1ccccc1Cn1nnc2c(=O)[nH]c(C3CCN(C(=O)c4ccccc4Cl)CC3)nc21`: the cell count in assay [1] came to 324. The inhibition is 3.2% (inactive) in assay [1], -5.4% (inactive) in assay [3], 18.5% (inactive) in assay [7] and 40.2% (inactive) in assay [8]. The inhibition of aggregation in assay [2] was 1.4% (inactive). The nuclei count was 109% in assay [2] and 98% in assay [3]. Further, the fluorescence slope in assay [4] is -0.624 (inactive). For the same molecule, the NADPH fluorescence slope in assay [5] is -1.1e-05 (inactive). Also, the slope in assay [6] is 0.00545 (inactive).

As to `Cc1cccc(NC2SC(=O)N(c3ccccc3)C2=O)c1` (centres undefined), in assay [1], the cell count amounted to 152. In addition, the inhibition is -14.3% (inactive) in assay [1], 26.4% (inactive) in assay [3], -2.7% (inactive) in assay [7] and -12.1% (inactive) in assay [8]. Moreover, the inhibition of aggregation in assay [2] is 11.5% (inactive). The nuclei count in assay [2] is 92.8%; in assay [3] it was 80.9%. Besides, the fluorescence slope in assay [4] was -0.377 (inactive). The NADPH fluorescence slope in assay [5] is 5.7e-06 (inactive). Also, in assay [6], the slope is 0.00476 (inactive).

`Cc1ccc(-c2nnc(SCC(=O)N3c4ccccc4NC(=O)C3(C)C)n2N)cc1`: the cell count in assay [1] stood at 809. Moreover, the inhibition in assay [1] was -0.7% (inactive); in assay [3], -92% (inactive); in assay [7], -12.6% (inactive); in assay [8], -5.26% (inactive). Moreover, the inhibition of aggregation in assay [2] is -26.4% (inactive). Besides, the values for the nuclei count in assay [2] and in assay [3] were 93.6% and 120%, respectively. Also, in assay [4], the fluorescence slope was -0.361 (inactive). In assay [5], the NADPH fluorescence slope is -2.3e-05 (inactive). In assay [6], the slope was 0.00498 (inactive).
